Source: PubChem BioAssay
LASV entry inh: inhibitors of Lassa virus binding or cell entry; Lassa virus pseudotype entry inhibition, cell reporter; Potency, µM (top dose mostly 37.9 µM), for inactives: at the top dose activity change, negative = inhibition, usual class: inhibitors; 300,000 tested, 1.2% active; AID 540256; calls by dose curve; tested in HEK293 cells; note: potency is the fitted concentration of half-maximal effect; % is set by controls: 0 for no effect and ±100 for the full control effect; nearly all actives have a fitted effect of over 50% in size
Pf growth 48h: inhibits P. falciparum growth in the first generation, 48 h; P. falciparum luciferase growth in erythrocytes, 48 h; Potency, µM (top dose mostly 28.7 µM), for inactives: at the top dose activity change, negative = inhibition, usual class: inhibitors; 310,000 tested, 5.9% active; note: potency is the fitted concentration of half-maximal effect; % is set by controls: 0 for no effect and ±100 for the full control effect
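Growth was read as firefly luciferase luminescence after a 48 h, 37 C, 5% CO2 exposure of compounds to reporter-bearing P. falciparum cultures (0.1% parasitemia, 2% hematocrit final) in Albumax-supplemented RPMI 1640.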
MARV entry inh: Marburg virus entry inhibition; Marburg virus pseudotyped entry inhibition, cell reporter; Potency, µM (highest dose often 37.8 µM), for the others: at the highest dose activity change, negative = inhibition, most hits filed as inhibitors; 300,000 tested, 1.8% active; AID 540276; calls by dose curve; tested in HEK293 cells; note: potency is the fitted concentration of half-maximal effect; % is set by controls: 0 for no effect and ±100 for the full control effect
Pf growth 96h: P. falciparum growth inhibition at 96 hours; P. falciparum luciferase reporter growth, 96 h; Potency, µM (doses to about 28.7 µM), without a hit: at the highest dose activity change, negative = inhibition, actives largely listed as inhibitors; 320,000 tested, 6.9% active; note: potency is the fitted concentration of half-maximal effect; % is set by controls: 0 for no effect and ±100 for the full control effect
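Cell-based qHTS: luciferase-tagged P. falciparum in erythrocytes (2% hematocrit, 0.05% parasitemia final) incubated with compounds for 96 hours, 37 C, 5% CO2; luciferase detection reagent then added and luminescence measured.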
Shiga inhibitor: blocks Shiga toxin action in Vero cells; Vero cells, Shiga toxin protein synthesis inhibition reporter; inhibition, % at 38.7 µM; 290,000 tested, 9.2% active; AID 2315; in the data active = inhibition mostly above about 28%, no sharp cut-off; inactive = mostly below about 43%; note: 0% is about no effect
Cycloheximide cs: counter-screen for Shiga toxin inhibitors: cycloheximide protein synthesis inhibition. cell reporter, cycloheximide protein synthesis inhibition counterscreen. 300,000 tested, 12% active. AID 2314. max response, %; in the data active = max response mostly above about 13%, no sharp cut-off; inactive = mostly below about 14%; note: read at 38.3 µM for the half of the compounds with a filed dose; 0% is about no effect
* = called active by the depositor; ? = inconclusive; / = no result given; + = active, no number; [ ] = remark or other dose. A selection: hits, their analogues and other compounds. The true share with any hit is near 19%. Unless noted, calls come from the whole dose curve; as a rule, active = well fitted inhibition curve with a large enough effect; inconclusive = small, poorly fitted or top-dose-only effect, or another doubt; inactive = no such curve, though single readings can be large or run the other way.

SMILES	LASV entry inh	Pf growth 48h	MARV entry inh	Pf growth 96h	Shiga inhibitor	Cycloheximide cs
COc1ccccc1C(=O)N/N=C(\C)c1ccc(NC(=O)Cc2ccccc2)cc1	/	?	/	35.6%	16.7	2.0
CCOc1ccc(C2/C(=C(\O)c3ccc(OC)c(OC)c3)C(=O)C(=O)N2c2cc(C)on2)cc1OC (stereo not given)	4.6%	-11.7%	-9.7%	2.4%	17.0	1.9
O=C1NC(c2ccc(Cl)cc2)=COc2ccccc21	0.1%	35.7%	16.7%[46.1 µM]	37.6%	3.2	16.9
CCOc1ccc(Nc2ccnc3cc(Cl)ccc23)cc1	/	-16.8%	/	5.5%	20.4	-3.1
Nc1n[nH]c(N)c1N=Nc1ccc(Cl)cc1Cl	0.4%	92.1%	-7.6%	57.8%	38.1*	51.7*
NNC(=O)c1cc(-c2ccco2)[nH]n1	/	2.2%	/	-1.8%	2.5	9.7
Cc1csc(NC(=O)c2sccc2C)n1	-10.5%[46.1 µM]	194.5%	?	423.8%	90.9*	59.4*
Cc1ccc(-c2nc(C#N)c(NCc3cccc4c3OCO4)o2)cc1	2.2%	5.4%	11.3%	/	58.7*	26.4*
Cc1cc(C)nc(NC(=O)c2c(-c3ccccc3Cl)noc2C)c1	3.1%	11.9%	?	2.2%	1.4	-2.8
O/N=C/c1ccc(OCc2ccccc2F)c(Cl)c1	?	300.2%	?	121.8%	52.5*	51.8*
COc1ccc(CC(CC(=O)O)C(=O)Nc2ccc(Cl)c(Cl)c2)cc1 (stereo not given)	/	15.5%	/	8.8%	-0.3	-3.6
O=C(CSc1nc2ccccc2o1)N/N=C/c1ccccc1	20.2%	89.7%	?	-9.9%	61.0*	24.8*
Cc1c(Cl)cnc(NC(=O)COC(=O)c2cccs2)c1Cl	/	-11.6%	/	-6.4%	/	/
COc1ccc(NC(=O)CN(C)C(=O)CNC(=O)c2sc3ccccc3c2Cl)cc1	/	149.4%	/	147.1%	/	/
CC1(C)C(=O)OC(c2cccn2-c2cccc([N+](=O)[O-])c2)C2(CCCCC2)C1=O (stereo not given)	/	13.1µM*	/	-24.5%	-6.0	-1.5
O=C(CSc1cn(CCNC(=O)c2ccccc2)c2ccccc12)NCc1ccco1	/	/	/	?	52.7*	36.1*
O=C1C2ON(c3ccccc3)C(c3ccncc3)C2C(=O)N1c1ccc(N2CCOCC2)cc1 (stereo not given)	/	/	-6.8%	12.3%	-14.1	-3.2
CN(C(=O)c1ccccc1OC1CCN(S(C)(=O)=O)CC1)C1CCOC1 (stereo not given)	/	24.9%	/	-6.8%	-9.0	8.1
CCCN1C(=O)SC(CC(=O)Nc2ccccc2)C1=O (stereo not given)	0.3%	24.2%	-26.4%	?	22.1	1.1
Cc1cc(N2CCOCC2)nc2ccc(NC(=O)CCC(=O)N3CCN(c4cccc(C(F)(F)F)c4)CC3)cc12	?	4.65µM*	?	0.2%	66.7*	27.8*
CSCCC(=O)Nc1nc(-c2ccccn2)cs1	-12.6%	?	9.2%	?	36.0	20.7*
Cc1ccc(C)c(OCCn2cc(C(=O)O)c3ccccc32)c1	0.7%[46.1 µM]	23.5%	3.8%[46.1 µM]	43.3%	21.5	0.3
O=C(COCc1cc(-c2cccs2)on1)Nc1cccc(Cl)c1Cl	13.1%[46.1 µM]	/	/	/	/	/
COc1ccc(C(=O)c2cnc(/N=C/N(C)C)s2)cc1	9.1%	96.5%	-0.1%	0.0%	+	41.8*
FC(F)(F)c1cccc(N2CCN(C(=S)NCC3CCCO3)CC2)c1 (stereo not given)	?	?	?	40.6%	-16.6	2.7
SMILES	LASV entry inh	Pf growth 48h	MARV entry inh	Pf growth 96h	Shiga inhibitor	Cycloheximide cs
COc1ccc(-c2ccc(=O)n(Cc3cc(=O)n4ccccc4n3)n2)cc1	-19.0%	?	-20.2%	-25.1%	1.9	1.7
CN(C)C(=O)O/N=C(\N)COc1ccc(C(C)(C)C)cc1	/	6.57µM*	/	11.7µM*	31.1	29.8*
CC1(C)Cc2nc3scc(NC(=O)c4ccccc4)c3cc2CO1	/	5.8%	/	21.9%	28.3	14.4*
CC(C)C(C)(C#N)NC(=O)CSc1nnc(-c2ccncc2)n1Cc1ccccc1 (stereo not given)	-25.8%	?	?	3.7µM*	33.6	-1.1
Cc1ccc(N=C/C(C(=O)C(F)(F)F)=C(\O)c2ccco2)cc1Cl	?	1.0%	-26.3%	40.6%	106.2*	59.7*
CCOc1ccccc1CN1CCNC(=O)C1CC(=O)NCc1nc(C)cs1 (stereo not given)	-20.0%	4.7%	16.4%	9.28µM*	-6.5	0.9
COc1cc(C(=O)N2CCCc3ccccc32)c([N+](=O)[O-])cc1OC	/	-12.3%	/	20.3%	-21.8	-1.5
Cc1ccc(N=C2SCCCN2C(=O)C2=COCCO2)cc1Cl	-4.5%[46.1 µM]	13.4%	7.0%	28.3%	/	/
N#CC1(NC(=O)CSc2nc3ccc([N+](=O)[O-])cc3s2)CCCCC1	-7.1%	5.22µM*	?	?	/	/
CCn1c(CNC(=O)c2ccc(F)cc2)cc2ccccc21	/	14.6%	/	?	28.4	30.1*
O=C(C#Cc1ccccc1)NCc1ccccc1F	/	15.8%	/	1.5%	67.2*	20.9*
O=C(Nc1cccc(S(=O)(=O)NC2=NCCC2)c1)c1c(F)cccc1Cl	0.9%	-12.1%	?	10.7%	/	/
O=C(CSc1nnc2ccc3ccccc3n12)c1ccc(F)cc1	13.4%[46.1 µM]	36.6%	?	41.4%	/	/
Cc1ccccc1NC(=O)/C(C#N)=C\c1cn(CC(=O)O)c2ccccc12	25.0%[46.1 µM]	-2.1%	-3.6%[46.1 µM]	?	-15.8	7.6
COc1cc2c(cc1OC)C(C(=O)O)C(c1ccc(C)o1)N(C)C2=O (stereo not given)	-2.9%	32.8%	-6.6%[46.1 µM]	13.1µM*	-3.0	-3.6
CCOc1ccccc1C(=O)Nc1ccccc1-c1ccccc1	-31.2%	13.3%	?	4.15µM*	-7.3	-3.9
C=CCOc1ccccc1CNCc1ccc(F)cc1	/	-12.8%	/	2.33µM*	-7.7	4.9
Cc1ccc(C(=O)N2CC3(C(C)C)CN(C(=O)c4ccc(C)cc4)CC(C(C)C)(C2)C3=O)cc1	-16.9%	/	2.5%	9.28µM*	-5.0	-2.6
COc1cccc(Nc2nnc(SCc3cc([N+](=O)[O-])cc4c3OCOC4)s2)c1	-12.0%	-20.2%	-18.7%	-3.2%[5.75 µM]	-21.1	-4.6
O=C(NCc1ccco1)C(c1ccncc1)N(C(=O)Cn1nnc2ccccc21)c1ccccc1F (stereo not given)	/	2.8%	-6.1%[46.1 µM]	0.0%	-11.9	-2.5
COc1cc(CN2CCC(CO)(Cc3cccc(C(F)(F)F)c3)CC2)ccc1F	/	6.57µM*	/	4.15µM*	-7.9	0.4
CC(C)c1ccc(N(CC(=O)NCc2ccc(F)cc2)C(=O)c2snc(C(N)=O)c2N)cc1	-15.6%	-9.7%	?	-19.5%	-11.9	-2.3
O=C(Nc1nc(-c2cccs2)cs1)c1ccc(S(=O)(=O)N2CCCCC2)cc1	/	?	-2.8%	-6.8%	-9.1	2.5
Cc1ccc(O)c(CNCCNCc2cc(C)ccc2O)c1	/	7.38µM*	/	2.62µM*	/	/
COc1cccc(C(=O)NC(C)c2ccc(Br)cc2)c1 (stereo not given)	-15.7%	-11.4%	25.4%	-17.7%	11.0	-2.2
COc1ccc(CN2CCN(C)CC2)cc1OCc1ccccc1	11.6%[14.3 µM]	-17.9%	13.2%	/	14.3	-1.1
O=C(N/N=C\c1ccc2c(c1)OCO2)c1cncc(Br)c1	-19.6%[46.1 µM]	19.2%	-5.3%[46.1 µM]	1.0%	60.3*	23.1*
Cc1ccc2nsnc2c1S(=O)(=O)N1CCN(CCc2ccccc2)CC1	-2.9%	1.6%	-16.0%	/	-10.6	-0.8
CC(=O)Nc1ccc(-c2csc(Nc3ncccn3)n2)cc1	/	107.3%	/	-0.4%	80.9*	32.9*
CCOc1cc(C=O)ccc1OCCCN1C(=O)NC(C)(C)C1=O	13.0%	/	-0.4%	-14.7%	-8.7	-3.3
